Results on 22 compounds are retold here after PubChem BioAssay (Tox21).

Experiment [1] can be described thus: qHTS assay to identify small molecule antagonists of the thyroid receptor (TR) signaling pathway - cell viability counter screen (AID 743064). Further: nearly all actives have a fitted effect of over 50% in size. Further: potency means the concentration at half of the fitted maximal effect. Put shortly: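 GH3.TRE-Luc cells, 4 h pre-plating; cpd + T3 1 nM final; 37 °C 23.5 h; CellTiter-Fluor 30 min; fluorescence read.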
For orientation: In qHTS, concentration-response curves come from the screen itself.

Experiment [2] in a line: qHTS assay to identify small molecule antagonists of the thyroid receptor (TR) signaling pathway (AID 743065). Further: nearly all actives have a fitted effect of over 55% in size. Further: potency means the concentration at half of the fitted maximal effect. Summed up:
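Antagonism measured as loss of luciferase signal in GH3 cells stably carrying a TRE-luciferase reporter, co-treated with compound and T3 (1 nM final) for 23.5 h at 37 C. Viability was read in the same well by CellTiter-Fluor.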

The test system of experiment [3] is thyroid hormone receptor (rat, GH3 cells). In words: qHTS assay to identify small molecule agonists of the thyroid receptor (TR) signaling pathway (AID 743066; calls by dose curve).
Experiment [4] concerns the target Estrogen receptor (Homo sapiens) (UniProt P03372). As to the kind of experiment: qHTS assay to identify small molecule antagonists of the estrogen receptor alpha (ER-alpha) signaling pathway (AID 743069; active means well fitted curve in the direction sought with a large enough effect in the signal ratio in the repeat runs, not every such curve was filed as active; the % refers to the signal ratio). Summed up:
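Fluorescence intensity from a beta-lactamase FRET substrate served as the read-out. Cells: HEK293 with stably integrated ER-alpha-UAS-bla reporter. Agonist 17beta-estradiol was co-added with compounds; incubation 18 hr at 37C, substrate 2 hr at room temperature.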

Experiment [5] in a line: qHTS assay to identify small molecule antagonists of the estrogen receptor alpha (ER-alpha) signaling pathway - cell viability counter screen (AID 743074; calls by dose curve; further: nearly all actives have a fitted effect of over 45% in size).
For experiment [6], the target named is Estrogen receptor (Homo sapiens) (UniProt P03372). In words: qHTS assay to identify small molecule agonists of the estrogen receptor alpha (ER-alpha) signaling pathway (AID 743075; calls by dose curve).
Chain of Estrogen receptor (Homo sapiens) (P03372 whole entry, looked up): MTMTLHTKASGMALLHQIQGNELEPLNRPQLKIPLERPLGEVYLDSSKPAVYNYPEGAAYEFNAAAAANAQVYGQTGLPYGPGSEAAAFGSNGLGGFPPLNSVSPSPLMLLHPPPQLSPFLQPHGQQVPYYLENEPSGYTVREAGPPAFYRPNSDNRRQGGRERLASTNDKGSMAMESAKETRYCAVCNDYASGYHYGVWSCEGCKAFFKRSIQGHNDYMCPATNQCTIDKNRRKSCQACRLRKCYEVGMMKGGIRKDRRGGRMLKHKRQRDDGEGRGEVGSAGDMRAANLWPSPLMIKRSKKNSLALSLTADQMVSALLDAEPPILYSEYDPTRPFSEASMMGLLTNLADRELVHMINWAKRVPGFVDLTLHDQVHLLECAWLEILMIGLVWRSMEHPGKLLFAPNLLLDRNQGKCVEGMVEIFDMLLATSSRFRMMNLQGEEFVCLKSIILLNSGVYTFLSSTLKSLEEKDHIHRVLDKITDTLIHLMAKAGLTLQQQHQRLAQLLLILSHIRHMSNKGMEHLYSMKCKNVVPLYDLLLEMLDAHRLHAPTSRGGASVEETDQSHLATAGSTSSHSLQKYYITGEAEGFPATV
For experiment [7] the target is unchanged. As to the kind of experiment: qHTS assay to identify small molecule agonists of the estrogen receptor alpha (ER-alpha) signaling pathway using the BG1 cell line (AID 743079). Further: nearly all actives have a fitted effect of over 20% in size. Further: potency means the concentration at half of the fitted maximal effect. Particulars: BG1Luc4E2 cells, ERE-luciferase agonist, 22 h; activation: at 70.3 µM (top of the series).
The nature of experiment [8]: qHTS assay to identify small molecule antagonists of the estrogen receptor alpha (ER-alpha) signaling pathway using the BG1 cell line (AID 743080; calls by dose curve;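 further: BG1 cells stimulated with 17beta-estradiol alongside compound; nearly all actives have a fitted effect of over 25% in size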). Put shortly:
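Quantitative HTS on the Tox21 10K library: BG1 cells with endogenous ER-alpha and ERE-luciferase reporter, 17beta-estradiol stimulation, 21.5 h compound exposure, luminescence endpoint with parallel fluorescence cytotoxicity counter-read.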

Experiment [9] in a line: qHTS assay to identify small molecule antagonists of the estrogen receptor alpha (ER-alpha) signaling pathway using the BG1 cell line - cell viability counter screen (AID 743081).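 Further: compound given together with 17beta-estradiol as the ER stimulus; nearly all actives have a fitted effect of over 45% in size.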
The next experiment has as its target Aromatase (Homo sapiens) (UniProt P11511). In words: qHTS assay to identify aromatase inhibitors (AID 743083). Further: nearly all actives have a fitted effect of over 55% in size.

Molecules are shown by their SMILES. “And” between values parts separate entries of the source, which are not always exact repeats. Identical values can stand only once. Records with an inconclusive call do not appear. The source made the active and inactive calls. Unless noted, the call rests on the fitted dose curve; in most records, active means well fitted curve in the direction sought with a large enough effect in the repeat runs; inconclusive means weak or mixed curves; inactive means no such curve, though single readings can be large; an effect the other way counts as inactive or inconclusive.

Chain of Aromatase (Homo sapiens) (P11511 whole entry, looked up): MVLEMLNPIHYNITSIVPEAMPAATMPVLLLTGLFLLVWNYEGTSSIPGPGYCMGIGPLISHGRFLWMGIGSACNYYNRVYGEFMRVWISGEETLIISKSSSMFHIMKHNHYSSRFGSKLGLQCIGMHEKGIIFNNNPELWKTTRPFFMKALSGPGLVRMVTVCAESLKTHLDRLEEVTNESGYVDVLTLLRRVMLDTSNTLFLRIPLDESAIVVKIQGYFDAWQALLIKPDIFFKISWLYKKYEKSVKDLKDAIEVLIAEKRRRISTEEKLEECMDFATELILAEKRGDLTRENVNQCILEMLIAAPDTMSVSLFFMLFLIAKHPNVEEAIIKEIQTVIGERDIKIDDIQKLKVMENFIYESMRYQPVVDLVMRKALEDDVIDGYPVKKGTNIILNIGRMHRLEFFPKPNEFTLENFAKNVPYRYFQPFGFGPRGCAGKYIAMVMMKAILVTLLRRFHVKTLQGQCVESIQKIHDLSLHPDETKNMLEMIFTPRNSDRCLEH

Consider `C=CCN1CCCC1CNC(=O)c1cc(S(N)(=O)=O)cc(OC)c1OC` (configuration not stated), for which the Potency result in [1], in [2], in experiment [3], in experiment [4], in experiment [5] and in experiment [6] was “inactive” throughout. For the same compound, the Potency result (in experiment [7]; in experiment [8]; in [9]; with Aromatase (Homo sapiens)) was “inactive” throughout.

Turning to `CCCOc1cc(N)ccc1C(=O)OCCN(CC)CC`, the Potency entry in [1], in experiment [2], in experiment [3], in experiment [4], in [5] and in experiment [6] was “inactive” each time. For the same compound, the Potency result (in experiment [7]; in experiment [8]; with Aromatase (Homo sapiens)) was “inactive” throughout.

As for `CCCC(=O)O[C@]1(C(=O)COC(C)=O)CC[C@H]2[C@@H]3C[C@H](F)C4=CC(=O)C=C[C@]4(C)[C@@]3(F)[C@@H](O)C[C@@]21C`, the Potency result in experiment [1], in experiment [2], in experiment [3], in [4], in experiment [5] and in experiment [6] was “inactive” in each case. Also, the Potency result (in experiment [7]; in [9]; with Aromatase (Homo sapiens)) was “inactive” throughout.

Consider `CC(C)(CO)[C@@H](O)C(=O)NCCCC(=O)O`, for which the Potency entry in experiment [1], in experiment [2], in [3], in [4], in experiment [5] and in experiment [6] was “inactive” each time. Besides, the Potency result (in experiment [8]; in [9]; with Aromatase (Homo sapiens)) was “inactive” each time.

As for `O=C(OCCO)c1ccccc1O`, the Potency result in experiment [1], in experiment [2], in [3], in [4], in [5] and in [6] was “inactive” each time. For the same compound, the Potency entry (in experiment [7]; in experiment [9]; with Aromatase (Homo sapiens)) was “inactive” throughout.

In the case of `Cc1nnc(C(C)C)n1C1C[C@H]2CC[C@@H](C1)N2CC[C@H](NC(=O)C1CCC(F)(F)CC1)c1ccccc1` (some centres not stated), the Potency result in [1], in experiment [2], in experiment [3], in experiment [4], in experiment [5] and in [6] was “inactive” throughout. Besides, the Potency result (in experiment [7]; in experiment [8]; with Aromatase (Homo sapiens)) was “inactive” each time.

Regarding `CCC(=O)NS(=O)(=O)c1ccc(-c2c(-c3ccccc3)noc2C)cc1`, the Potency result in [1], in experiment [2], in experiment [3], in [4], in experiment [5] and in [6] was “inactive” each time. The Potency entry (in experiment [7]; in experiment [8]; with Aromatase (Homo sapiens)) was “inactive” in each case.

For the compound `O=C(O)COc1ccc(CCNS(=O)(=O)c2ccccc2)s1`, the Potency entry in experiment [1], in experiment [2], in experiment [3], in [4], in experiment [5] and in [6] was “inactive” in each case. In addition, the Potency entry (in [7]; in experiment [9]; with Aromatase (Homo sapiens)) was “inactive” each time.

On to `O=C(O)CC/C=C\CC[C@@H]1[C@@H](N2CCCCC2)[C@@H](O)C[C@@H]1OCc1ccc(-c2ccccc2)cc1`, for which the Potency result in experiment [1], in experiment [2], in experiment [3], in experiment [4], in experiment [5] and in [6] was “inactive” in each case. The Potency result (in experiment [7]; in experiment [9]; with Aromatase (Homo sapiens)) was “inactive” each time.

Take `NC(N)=NCC1COc2ccccc2O1` (configuration not stated): the Potency entry in experiment [1], in experiment [2], in experiment [3], in experiment [4], in experiment [5] and in experiment [6] was “inactive” each time. Besides, the Potency entry (in experiment [7]; in experiment [8]; with Aromatase (Homo sapiens)) was “inactive” throughout.

Take `NCCCC[C@H](NC(=O)[C@@H]1CCCN1C(=O)[C@@H]1CSSC[C@H](N)C(=O)N[C@@H](Cc2ccccc2)C(=O)N[C@@H](Cc2ccccc2)C(=O)N[C@@H](CCC(N)=O)C(=O)N[C@@H](CC(N)=O)C(=O)N1)C(=O)NCC(N)=O`: the Potency result in experiment [1], in experiment [2], in experiment [3], in [4], in experiment [5] and in experiment [6] was “inactive” in each case. In addition, the Potency entry (in [7]; in experiment [8]; in the experiment with Aromatase (Homo sapiens)) was “inactive” each time.

In the case of `O=C(Nc1ccc(O)cc1)c1ccccc1O`, the Potency entry in experiment [1], in [2], in experiment [3], in experiment [4], in [5] and in experiment [6] was “inactive” each time. For the same compound, the Potency result (in [9]; with Aromatase (Homo sapiens)) was “inactive” each time. The Potency in experiment [7] is 13.3 µM (active).

Turning to `CC(C)c1nc(N(C)S(C)(=O)=O)nc(-c2ccc(F)cc2)c1/C=C/C(O)CC(O)CC(=O)O` (configuration not stated), the Potency result in experiment [1], in experiment [2], in experiment [3], in experiment [4], in experiment [5] and in experiment [6] was “inactive” each time. Besides, in experiment [9], the Potency entry was “inactive”. Also, the Potency in experiment [7] is 26.6 µM (active).

Turning to `O=S(=O)(O)Oc1ccc(C(c2ccc(OS(=O)(=O)O)cc2)c2ccccn2)cc1`, the Potency entry in experiment [1], in experiment [2], in experiment [3], in experiment [4], in experiment [5] and in experiment [6] was “inactive” in each case. The Potency result (in experiment [7]; with Aromatase (Homo sapiens)) was “inactive” in each case.

For the compound `CN=C(NC)NCc1ccccc1`, the Potency entry in experiment [1], in [2], in experiment [3], in [4], in experiment [5] and in experiment [6] was “inactive” throughout. For the same compound, the Potency result (in experiment [8]; in experiment [9]; in the experiment with Aromatase (Homo sapiens)) was “inactive” in each case.

Take `[O]=[Bi][O]C(=O)[O][Bi]=[O]`: the Potency result in [1], in experiment [2], in experiment [3], in [4], in experiment [5] and in experiment [6] was “inactive” in each case. For the same compound, the Potency entry (in [7]; in experiment [9]; with Aromatase (Homo sapiens)) was “inactive” each time.

With `Cn1nnnc1SCC1=C(C(=O)O)N2C(=O)[C@@H](NC(=O)[C@H](O)c3ccccc3)[C@H]2SC1`, the Potency entry in experiment [1], in experiment [2], in experiment [3], in [4], in experiment [5] and in experiment [6] was “inactive” throughout. Further, the Potency result (in experiment [7]; in experiment [9]; with Aromatase (Homo sapiens)) was “inactive” in each case.

As to `CN1[C@@H]2CC[C@H]1CC(OC(c1ccccc1)c1ccccc1)C2` (some centres not stated), the Potency in experiment [1] was 16.8 µM (active) and 26.6 µM (active); in [2] it was 13.3 µM (active) and 23.7 µM (active) and 11.9 µM (active). Moreover, the Potency result in experiment [3], in experiment [4], in [5], in experiment [6], in experiment [7] and in [9] was “inactive” throughout. Further, in the experiment with Aromatase (Homo sapiens), the Potency result is “inactive”.

With `OC(CN1CCCCC1)c1cc(-c2ccccc2)on1` (configuration not stated), the Potency result in experiment [1], in [2], in [3], in experiment [4], in [5] and in experiment [6] was “inactive” in each case. The Potency entry (in [9]; with Aromatase (Homo sapiens)) was “inactive” throughout. Moreover, the Potency in [7] is 23.7 µM (active).

On to `CC1(C)S[C@@H]2[C@H](NC(=O)C(C(=O)Oc3ccc4c(c3)CCC4)c3ccccc3)C(=O)N2[C@H]1C(=O)O` (some centres not stated), for which the Potency result in experiment [1], in experiment [2], in experiment [3], in experiment [4], in [5] and in experiment [6] was “inactive” in each case. The Potency result (in experiment [8]; in [9]; in the experiment with Aromatase (Homo sapiens)) was “inactive” each time.

Turning to `CC(C)[C@@H]1CC[C@@H](C)C[C@H]1OC(=O)c1ccccc1O`, the Potency entry in experiment [1], in experiment [2], in experiment [3], in [4], in [5] and in [6] was “inactive” each time. The Potency entry (in [7]; in experiment [8]; with Aromatase (Homo sapiens)) was “inactive” each time.

For the compound `CCOC(=O)O[C@]1(C(=O)COC(=O)CC)CC[C@H]2[C@@H]3CCC4=CC(=O)C=C[C@]4(C)[C@H]3[C@@H](O)C[C@@]21C`, the Potency entry in [1], in experiment [2], in [3], in experiment [4], in experiment [5] and in experiment [6] was “inactive” throughout. In addition, the Potency entry (in experiment [7]; in experiment [9]; with Aromatase (Homo sapiens)) was “inactive” each time.
